Experimental data reported in the supplement of paper PMC10849652.
Of roughly 7,900 targets only a part is listed; those with a hit were picked by preference. About 0.6% of all pairs of compound and target were hits.

What was measured:
Assay in all cases: log2 fold change, soluble protein after heating vs DMSO (PISA); higher = thermal stabilisation; K562 cells, 10 uM, 30 min; active = over 0.2 and 3.5 SD of the protein, either way, in both replicates (recomputed)
[1] = compound: COC1=CC=C(C=C1)CN2C=CC3=C2C=C(C=C3)C(=O)NO
Summary of the method: (§1)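 K562 cells at 2×10^6 cells/mL were given 10 μM compound for 30 min. Aliquots then went through 3 min of heating across 48°C-58°C, were pooled, and were extracted in PBS with 0.5% NP-40 at 4°C, and the supernatant after 21,000xg for 90 min was quantified by TMTpro 16plex LC-MS/MS with channel sums equalised. Thermal stability relative to control samples, from duplicates, is given as log2 fold change.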

filanesib = compound: CON(C)C(=O)N1N=C(c2cc(F)ccc2F)S[C@@]1(CCCN)c1ccccc1 [filanesib]
Summary of the method: as §1

zotarolimus = compound: CO[C@H]1C[C@@H]2CC[C@@H](C)[C@@](O)(O2)C(=O)C(=O)N2CCCC[C@H]2C(=O)O[C@H]([C@H](C)C[C@@H]2CC[C@H](n3cnnn3)[C@H](OC)C2)CC(=O)[C@H](C)/C=C(\C)[C@@H](O)[C@@H](OC)C(=O)[C@H](C)C[C@H](C)/C=C/C=C/C=C/1C [zotarolimus]
Summary of the method: as §1

idasanutlin = compound: COc1cc(C(=O)O)ccc1NC(=O)[C@@H]1N[C@@H](CC(C)(C)C)[C@](C#N)(c2ccc(Cl)cc2F)[C@H]1c1cccc(Cl)c1F [idasanutlin]
Summary of the method: as §1

alisertib = compound: COc1cc(Nc2ncc3c(n2)-c2ccc(Cl)cc2C(c2c(F)cccc2OC)=NC3)ccc1C(=O)O [alisertib]
Summary of the method: as §1

[2] = compound: COc1cc2nc(-c3cc(F)ccc3O)nc(N[C@@H]3CNC[C@H]3C(C)(C)O)c2cc1OC
Summary of the method: as §1

gefitinib = compound: COc1cc2ncnc(Nc3ccc(F)c(Cl)c3)c2cc1OCCCN1CCOCC1 [gefitinib]
Summary of the method: as §1

[3] = compound: COc1cccc2cc(-c3nc([C@H]4CC[C@H](C(=O)O)CC4)n4ncnc(N)c34)[nH]c12
Summary of the method: as §1

lapatinib = compound: CS(=O)(=O)CCNCc1ccc(-c2ccc3ncnc(Nc4ccc(OCc5cccc(F)c5)c(Cl)c4)c3c2)o1 [lapatinib]
Summary of the method: as §1

pictilisib = compound: CS(=O)(=O)N1CCN(Cc2cc3nc(-c4cccc5[nH]ncc45)nc(N4CCOCC4)c3s2)CC1 [pictilisib]
Summary of the method: as §1

Measured: log2 fold change

EXOC4 (UniProt Q96A65)
inactive: [1] 0.029 | filanesib 0.009 | zotarolimus 0.065 | idasanutlin -0.052 | alisertib -0.002 | [2] 0.164 | gefitinib 0.002 | [3] -0.086 | lapatinib 0.008 | pictilisib -0.059

DHCR24 (UniProt Q15392)
inactive: [1] 0.061 | filanesib -0.074 | zotarolimus 0.013 | idasanutlin -0.087 | alisertib -0.123 | [2] 0.047 | [3] -0.038 | lapatinib 0.711 | pictilisib 0.055
active: gefitinib 1.05

CUTA isoform 2 (UniProt O60888)
Chain of UniProt O60888 (O60888 whole entry, looked up): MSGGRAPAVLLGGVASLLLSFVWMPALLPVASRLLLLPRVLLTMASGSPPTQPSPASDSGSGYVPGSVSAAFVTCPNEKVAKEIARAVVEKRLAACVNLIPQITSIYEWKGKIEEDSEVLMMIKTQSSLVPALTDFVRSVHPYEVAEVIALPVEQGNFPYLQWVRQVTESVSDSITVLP
inactive: [1] 0.248 | filanesib 0.108 | zotarolimus -0.159 | idasanutlin 0.002 | alisertib -0.055 | [2] -0.225 | gefitinib 0.037 | [3] 0.012 | lapatinib 0.023 | pictilisib -0.358

EEF1AKNMT (UniProt Q8N6R0)
inactive: [1] -0.256 | filanesib -0.052 | zotarolimus 0.096 | idasanutlin 0.013 | alisertib -0.035 | [2] 0.037 | gefitinib 0.065 | [3] -0.037 | lapatinib -0.014 | pictilisib 0

CTNNB1 (UniProt P35222)
Chain of UniProt P35222 (P35222 whole entry, looked up): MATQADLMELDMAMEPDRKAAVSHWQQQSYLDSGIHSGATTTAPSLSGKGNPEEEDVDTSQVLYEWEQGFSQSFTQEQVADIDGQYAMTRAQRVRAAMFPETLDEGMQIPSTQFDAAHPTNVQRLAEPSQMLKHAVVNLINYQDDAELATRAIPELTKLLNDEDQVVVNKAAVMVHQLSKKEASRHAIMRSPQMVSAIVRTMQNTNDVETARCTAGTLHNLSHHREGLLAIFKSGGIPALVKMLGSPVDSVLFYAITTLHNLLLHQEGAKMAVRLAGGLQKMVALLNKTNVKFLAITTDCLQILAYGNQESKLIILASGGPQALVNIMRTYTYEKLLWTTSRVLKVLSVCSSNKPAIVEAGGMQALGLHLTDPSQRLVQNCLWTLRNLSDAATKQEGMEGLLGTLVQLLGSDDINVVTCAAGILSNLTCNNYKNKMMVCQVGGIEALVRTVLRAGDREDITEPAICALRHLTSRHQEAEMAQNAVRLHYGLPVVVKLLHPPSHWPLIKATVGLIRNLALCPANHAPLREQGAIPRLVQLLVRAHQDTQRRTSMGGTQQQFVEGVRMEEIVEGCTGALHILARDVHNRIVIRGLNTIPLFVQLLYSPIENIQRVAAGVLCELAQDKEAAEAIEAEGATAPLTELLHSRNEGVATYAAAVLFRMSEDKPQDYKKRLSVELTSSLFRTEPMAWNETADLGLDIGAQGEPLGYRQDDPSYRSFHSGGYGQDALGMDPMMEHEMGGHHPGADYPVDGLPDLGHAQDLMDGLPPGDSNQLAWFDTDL
inactive: [1] -0.082 | filanesib 0.174 | zotarolimus 0.029 | idasanutlin -0.056 | alisertib -0.084 | [2] 0.072 | gefitinib -0.001 | [3] 0.054 | lapatinib 0 | pictilisib -0.2

DHFR (UniProt P00374)
Chain of UniProt P00374 (P00374 whole entry, looked up): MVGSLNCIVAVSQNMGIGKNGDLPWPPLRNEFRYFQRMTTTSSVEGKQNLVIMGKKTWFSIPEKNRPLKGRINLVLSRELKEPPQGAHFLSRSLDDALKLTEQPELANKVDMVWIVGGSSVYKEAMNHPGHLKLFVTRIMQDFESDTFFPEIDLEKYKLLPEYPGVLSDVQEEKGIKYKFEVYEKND
inactive: [1] -0.057 | filanesib 0.089 | zotarolimus 0.065 | idasanutlin -0.051 | alisertib -0.08 | [2] 0.109 | gefitinib -0.021 | [3] -0.05 | lapatinib -0.061 | pictilisib 0.039

CTSC (UniProt P53634)
Chain of UniProt P53634 (P53634 whole entry, looked up): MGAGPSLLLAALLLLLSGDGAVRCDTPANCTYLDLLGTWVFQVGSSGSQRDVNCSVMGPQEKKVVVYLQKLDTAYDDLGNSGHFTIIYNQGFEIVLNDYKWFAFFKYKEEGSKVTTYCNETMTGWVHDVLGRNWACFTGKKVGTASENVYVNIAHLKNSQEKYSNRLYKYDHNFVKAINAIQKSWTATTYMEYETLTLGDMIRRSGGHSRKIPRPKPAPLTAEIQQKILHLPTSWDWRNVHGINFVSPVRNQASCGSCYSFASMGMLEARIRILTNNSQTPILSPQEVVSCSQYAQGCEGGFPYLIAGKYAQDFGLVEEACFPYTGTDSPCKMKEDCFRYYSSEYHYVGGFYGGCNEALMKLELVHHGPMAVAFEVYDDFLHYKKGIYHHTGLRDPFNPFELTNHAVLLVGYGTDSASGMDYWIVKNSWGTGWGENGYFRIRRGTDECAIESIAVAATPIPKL
inactive: [1] 0.019 | filanesib -0.065 | zotarolimus 0.001 | idasanutlin -0.024 | alisertib 0.021 | [2] -0.04 | gefitinib 0.036 | [3] 0.026 | lapatinib -0.031 | pictilisib 0.083

DCTN1 isoform 4 (UniProt Q14203)
inactive: [1] -0.007 | filanesib 0.047 | zotarolimus 0.095 | idasanutlin 0.012 | alisertib -0.045 | [2] 0.007 | gefitinib 0.042 | [3] -0.083 | lapatinib -0.007 | pictilisib -0.135

DMAC1 (UniProt Q96GE9)
inactive: [1] -0.121 | filanesib 0.04 | zotarolimus -0.04 | idasanutlin -0.339 | alisertib -0.174 | [2] -0.111 | gefitinib -0.074 | [3] 0.145 | lapatinib 0.053 | pictilisib 0.038

EIF3J (UniProt O75822)
inactive: [1] -0.067 | filanesib -0.086 | zotarolimus 0.007 | idasanutlin -0.042 | alisertib -0.018 | [2] 0.079 | gefitinib -0.004 | [3] -0.057 | lapatinib -0.057 | pictilisib -0.04

EDEM2 (UniProt Q9BV94)
Chain of UniProt Q9BV94 (Q9BV94 whole entry, looked up): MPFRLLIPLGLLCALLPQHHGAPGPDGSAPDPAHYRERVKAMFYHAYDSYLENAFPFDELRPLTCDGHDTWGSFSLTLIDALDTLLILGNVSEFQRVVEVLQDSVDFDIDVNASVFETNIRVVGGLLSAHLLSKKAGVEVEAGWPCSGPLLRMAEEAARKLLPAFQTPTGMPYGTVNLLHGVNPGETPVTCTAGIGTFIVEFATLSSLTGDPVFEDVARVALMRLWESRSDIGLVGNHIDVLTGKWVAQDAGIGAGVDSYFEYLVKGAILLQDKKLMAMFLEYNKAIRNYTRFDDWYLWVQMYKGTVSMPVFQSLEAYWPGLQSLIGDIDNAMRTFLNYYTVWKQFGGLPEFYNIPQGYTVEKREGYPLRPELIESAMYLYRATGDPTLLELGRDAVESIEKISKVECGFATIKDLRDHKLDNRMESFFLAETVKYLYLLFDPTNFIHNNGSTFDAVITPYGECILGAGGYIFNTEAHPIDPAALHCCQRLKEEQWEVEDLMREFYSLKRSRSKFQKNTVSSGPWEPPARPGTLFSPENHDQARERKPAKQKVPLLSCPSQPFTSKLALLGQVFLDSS
active: alisertib -0.441
inactive: [1] -0.149 | filanesib -0.03 | zotarolimus 0.022 | idasanutlin -0.154 | [2] 0.028 | gefitinib 0.033 | [3] 0.205 | lapatinib -0.064 | pictilisib 0.09

DIP2A (UniProt Q14689)
inactive: [1] -0.097 | filanesib 0.028 | zotarolimus -0.018 | idasanutlin -0.047 | alisertib 0.357 | [2] -0.098 | gefitinib 0.008 | [3] -0.004 | lapatinib -0.047 | pictilisib 0.103

EIF2S3 (UniProt P41091)
Chain of UniProt P41091 (P41091 whole entry, looked up): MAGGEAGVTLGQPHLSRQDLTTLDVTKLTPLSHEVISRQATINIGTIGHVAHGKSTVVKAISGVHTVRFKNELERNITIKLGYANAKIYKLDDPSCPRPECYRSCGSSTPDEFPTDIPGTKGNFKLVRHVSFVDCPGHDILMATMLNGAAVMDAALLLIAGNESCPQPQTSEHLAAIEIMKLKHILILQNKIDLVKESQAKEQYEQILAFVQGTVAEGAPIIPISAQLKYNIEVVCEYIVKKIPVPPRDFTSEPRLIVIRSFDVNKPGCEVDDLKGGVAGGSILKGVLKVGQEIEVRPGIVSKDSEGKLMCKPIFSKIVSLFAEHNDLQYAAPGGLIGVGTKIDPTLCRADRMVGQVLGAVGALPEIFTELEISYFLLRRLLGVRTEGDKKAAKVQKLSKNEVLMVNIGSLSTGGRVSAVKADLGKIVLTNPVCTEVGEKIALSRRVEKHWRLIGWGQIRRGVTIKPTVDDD
inactive: [1] -0.028 | filanesib 0.119 | zotarolimus 0 | idasanutlin 0.07 | alisertib -0.068 | [2] 0.002 | gefitinib -0.033 | [3] -0.07 | lapatinib 0.004 | pictilisib -0.027

EMD (UniProt P50402)
inactive: [1] -0.049 | filanesib -0.013 | zotarolimus 0.007 | idasanutlin 0.037 | alisertib -0.08 | [2] -0.031 | gefitinib -0.053 | [3] 0.074 | lapatinib -0.025 | pictilisib 0.093

EEF1G isoform 2 (UniProt P26641)
inactive: [1] -0.017 | filanesib 0.012 | zotarolimus 0.027 | idasanutlin -0.014 | alisertib -0.046 | [2] -0.016 | gefitinib 0.018 | [3] -0.083 | lapatinib 0.041 | pictilisib -0.06

DHX36 (UniProt Q9H2U1)
inactive: [1] 0.04 | filanesib 0.119 | zotarolimus 0.024 | idasanutlin 0.017 | alisertib 0.025 | [2] 0.017 | gefitinib -0.127 | [3] 0.059 | lapatinib 0.025 | pictilisib -0.038

DAB2 (UniProt P98082)
inactive: [1] -0.009 | filanesib 0.079 | zotarolimus 0 | idasanutlin -0.055 | alisertib -0.081 | [2] 0.155 | gefitinib 0.024 | [3] 0.011 | lapatinib -0.005 | pictilisib 0.071

DNAJB12 (UniProt Q9NXW2)
inactive: [1] 0.023 | filanesib -0.024 | zotarolimus -0.06 | idasanutlin -0.006 | alisertib -0.081 | [2] 0.023 | gefitinib 0.029 | [3] 0.006 | lapatinib -0.033 | pictilisib -0.051

DUS2 (UniProt Q9NX74)
inactive: [1] -0.02 | filanesib -0.014 | zotarolimus -0.041 | idasanutlin -0.004 | alisertib -0.075 | [2] 0.059 | gefitinib 0.04 | [3] -0.11 | lapatinib 0.043 | pictilisib -0.128

DCAF10 (UniProt Q5QP82)
inactive: [1] -0.047 | filanesib 0.016 | zotarolimus -0.01 | idasanutlin 0.002 | alisertib 0.09 | [2] 0.076 | gefitinib -0.051 | [3] -0.067 | lapatinib -0.081 | pictilisib 0.032

E2F4 (UniProt Q16254)
inactive: [1] -0.024 | filanesib -0.034 | zotarolimus 0.042 | idasanutlin 0.006 | alisertib -0.056 | [2] -0.098 | gefitinib 0.003 | [3] 0.059 | lapatinib 0.047 | pictilisib 0.044

ECPAS (UniProt Q5VYK3)
inactive: [1] 0.004 | filanesib -0.004 | zotarolimus 0.033 | idasanutlin -0.127 | alisertib -0.001 | [2] 0.055 | gefitinib -0.007 | [3] -0.087 | lapatinib -0.033 | pictilisib 0.005

DFFB (UniProt O76075)
Chain of UniProt O76075 (O76075 whole entry, looked up): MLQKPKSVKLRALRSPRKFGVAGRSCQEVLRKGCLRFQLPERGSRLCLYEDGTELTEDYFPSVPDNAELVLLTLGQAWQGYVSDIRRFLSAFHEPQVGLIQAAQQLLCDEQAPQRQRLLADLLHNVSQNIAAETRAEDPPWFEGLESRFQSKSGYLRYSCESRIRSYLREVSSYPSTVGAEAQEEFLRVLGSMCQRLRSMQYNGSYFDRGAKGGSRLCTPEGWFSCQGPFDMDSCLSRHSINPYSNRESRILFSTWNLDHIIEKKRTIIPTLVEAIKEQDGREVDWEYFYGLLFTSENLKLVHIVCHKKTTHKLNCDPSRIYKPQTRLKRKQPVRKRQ
inactive: [1] -0.016 | filanesib -0.141 | zotarolimus -0.093 | idasanutlin -0.03 | alisertib -0.004 | [2] 0.06 | gefitinib -0.054 | [3] 0.041 | lapatinib -0.015 | pictilisib -0.074

DDX4 (UniProt Q9NQI0)
Chain of UniProt Q9NQI0 (Q9NQI0 whole entry, looked up): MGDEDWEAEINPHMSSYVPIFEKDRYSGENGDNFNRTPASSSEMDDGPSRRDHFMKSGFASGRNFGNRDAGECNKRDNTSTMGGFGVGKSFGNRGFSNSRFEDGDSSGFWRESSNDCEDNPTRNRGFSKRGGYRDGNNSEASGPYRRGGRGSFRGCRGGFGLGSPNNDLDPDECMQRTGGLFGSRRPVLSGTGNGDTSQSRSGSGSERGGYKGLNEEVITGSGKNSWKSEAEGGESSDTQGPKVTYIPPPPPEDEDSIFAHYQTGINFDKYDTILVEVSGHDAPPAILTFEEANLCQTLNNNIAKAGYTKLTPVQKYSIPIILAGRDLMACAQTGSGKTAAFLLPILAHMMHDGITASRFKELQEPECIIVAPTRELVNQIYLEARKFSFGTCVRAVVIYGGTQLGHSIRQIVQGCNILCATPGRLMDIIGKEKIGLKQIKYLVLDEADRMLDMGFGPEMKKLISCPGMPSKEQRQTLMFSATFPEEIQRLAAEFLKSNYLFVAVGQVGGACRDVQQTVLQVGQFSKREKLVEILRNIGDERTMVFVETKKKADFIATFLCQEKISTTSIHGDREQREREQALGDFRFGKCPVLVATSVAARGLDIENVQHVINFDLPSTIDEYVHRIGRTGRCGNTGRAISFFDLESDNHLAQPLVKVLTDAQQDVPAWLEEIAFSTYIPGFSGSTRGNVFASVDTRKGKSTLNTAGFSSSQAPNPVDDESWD
inactive: [1] -0.474 | filanesib 0.186 | zotarolimus 0.004 | idasanutlin 0.42 | alisertib 0.172 | [2] 0.368 | gefitinib 0.048 | [3] -0.715 | lapatinib -0.399 | pictilisib 0.17

EXOC7 (UniProt Q9UPT5)
inactive: [1] 0.023 | filanesib 0.032 | zotarolimus 0.01 | idasanutlin -0.076 | alisertib -0.024 | [2] 0.149 | gefitinib -0.054 | [3] -0.053 | lapatinib -0.031 | pictilisib -0.057

ELOC (UniProt Q15369)
inactive: [1] 0.007 | filanesib 0.04 | zotarolimus 0.096 | idasanutlin -0.009 | alisertib -0.009 | [2] 0.033 | gefitinib -0.006 | [3] 0.011 | lapatinib -0.002 | pictilisib 0.105

FAM177A1 isoform 2 (UniProt Q8N128)
inactive: [1] -0.072 | filanesib -0.145 | zotarolimus -0.041 | idasanutlin -0.02 | alisertib 0.013 | gefitinib 0.031 | [3] -0.029 | lapatinib -0.018 | pictilisib 0
active: [2] -0.291

CTU1 (UniProt Q7Z7A3)
inactive: [1] 0.045 | filanesib -0.193 | zotarolimus 0.022 | idasanutlin -0.037 | alisertib -0.063 | [2] -0.061 | gefitinib -0.024 | [3] 0.025 | lapatinib -0.085 | pictilisib -0.005

CYBA (UniProt P13498)
inactive: [1] -0.06 | filanesib -0.189 | zotarolimus -0.067 | idasanutlin 0.017 | alisertib -0.044 | [2] -0.171 | gefitinib -0.007 | [3] 0.067 | lapatinib -0.034 | pictilisib -0.047

DPP8 (UniProt Q6V1X1)
Chain of UniProt Q6V1X1 (Q6V1X1 whole entry, looked up): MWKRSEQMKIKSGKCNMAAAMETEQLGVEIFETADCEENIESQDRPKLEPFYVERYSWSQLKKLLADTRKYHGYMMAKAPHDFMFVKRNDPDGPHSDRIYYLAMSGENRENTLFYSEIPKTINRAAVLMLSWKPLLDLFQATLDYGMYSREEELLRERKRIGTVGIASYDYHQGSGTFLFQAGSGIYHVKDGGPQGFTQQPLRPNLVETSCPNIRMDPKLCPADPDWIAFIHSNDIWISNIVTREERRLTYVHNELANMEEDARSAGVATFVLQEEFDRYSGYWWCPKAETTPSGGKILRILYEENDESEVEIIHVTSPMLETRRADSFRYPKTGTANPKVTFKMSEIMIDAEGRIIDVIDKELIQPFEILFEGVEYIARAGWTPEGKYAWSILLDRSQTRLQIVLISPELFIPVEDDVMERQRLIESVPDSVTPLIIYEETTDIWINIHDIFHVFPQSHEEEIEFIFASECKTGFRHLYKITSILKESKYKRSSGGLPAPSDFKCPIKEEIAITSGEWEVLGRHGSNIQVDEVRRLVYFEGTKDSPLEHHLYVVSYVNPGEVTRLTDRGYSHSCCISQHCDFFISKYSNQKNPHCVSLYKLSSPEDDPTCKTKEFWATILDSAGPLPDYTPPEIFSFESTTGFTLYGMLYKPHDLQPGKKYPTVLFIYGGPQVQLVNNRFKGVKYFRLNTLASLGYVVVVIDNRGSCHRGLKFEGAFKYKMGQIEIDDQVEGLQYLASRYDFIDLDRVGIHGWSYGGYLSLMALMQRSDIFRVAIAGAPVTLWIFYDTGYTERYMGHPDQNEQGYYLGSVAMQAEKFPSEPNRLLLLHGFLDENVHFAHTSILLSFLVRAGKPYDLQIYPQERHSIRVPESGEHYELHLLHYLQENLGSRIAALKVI
inactive: [1] -0.089 | filanesib 0.048 | zotarolimus 0.028 | idasanutlin -0.112 | alisertib -0.01 | [2] 0.041 | gefitinib 0.042 | [3] 0.037 | lapatinib -0.077 | pictilisib 0.022

CTSL (UniProt P07711)
Chain of UniProt P07711 (P07711 whole entry, looked up): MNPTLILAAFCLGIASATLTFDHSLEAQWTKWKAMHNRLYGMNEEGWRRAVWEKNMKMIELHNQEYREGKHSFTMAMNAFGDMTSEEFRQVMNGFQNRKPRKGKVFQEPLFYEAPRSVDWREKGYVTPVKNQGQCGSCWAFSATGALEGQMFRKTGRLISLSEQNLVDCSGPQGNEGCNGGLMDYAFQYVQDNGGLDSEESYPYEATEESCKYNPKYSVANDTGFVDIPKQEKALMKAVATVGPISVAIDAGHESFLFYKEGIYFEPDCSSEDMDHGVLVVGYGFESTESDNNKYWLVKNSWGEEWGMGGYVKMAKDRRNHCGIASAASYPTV
active: filanesib 0.316
inactive: [1] -0.143 | zotarolimus -0.041 | idasanutlin 0.125 | alisertib -0.099 | [2] 0.044 | gefitinib 0.025 | [3] 0.086 | lapatinib 0.087 | pictilisib 0.057

FAM122A (UniProt Q96E09)
inactive: [1] -0.05 | filanesib -0.004 | zotarolimus -0.038 | idasanutlin 0.017 | alisertib -0.068 | [2] -0.053 | gefitinib 0.019 | [3] 0.005 | lapatinib 0.018 | pictilisib 0.092
